In PubChem BioAssay:
For part of these data: Entries with a potency or affinity are not part of this list. Activity calls are given as the source filed them.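 How the source made its calls, unless noted: active means membrane potential signal rise above negative control mean plus 3 SD in both duplicates, also active in the earlier TRPC4 screen; inactive means the rest.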

Experiments:
[1] = tested on: TRPC4 beta (transient receptor potential cation channel C4), mouse; assay: TRPC4 cation channel opening, retest – cell-based, Fluo4 calcium, HEK293 TRPC4beta/mu-opioid, duplicates, 10 µM, confirmation (AID 2426;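 active means fluorescence ratio normalized to control raised more than 50% in primary screen plus both repeat runs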); settings: Fluo4 calcium fluorescence, at 10 µM; hits give high values
[2] = tested on: transient receptor potential cation channel C4 beta (TRPC4), mouse; assay: TRPC4 cation channel opening, second retest – cell-based, second round, Fluo4, HEK293 TRPC4beta/mu-opioid, 1 µM, confirmation (AID 2461;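 active means primary screen active and over 50% activation in each of two duplicate runs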); settings: Fluo4 calcium fluorescence, at 1 µM; hits give high values
[3] = tested on: TRPC4 (transient receptor potential cation channel C4 beta), mouse; assay: potentiation of DAMGO EC20 TRPC4 response – cell-based, second round, Fluo-4, HEK293 TRPC4beta/mu-opioid, 1 µM, confirmation (AID 2554;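 active means primary screen hit whose fluorescence ratio, in both repeats, exceeds the weak agonist control mean by 3 SD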); settings: DAMGO EC20, Fluo-4 calcium flux, at 1 µM; hits give high values
[4] = tested on: TRPC4 beta (transient receptor potential cation channel C4), mouse; assay: potentiation of DAMGO EC20 TRPC4 response – cell-based, Fluo-4, HEK293 TRPC4beta/mu-opioid, confirmation (AID 2555;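 active means primary screen hit whose calcium fluorescence ratio, in both repeats, exceeds the weak agonist control mean by 3 SD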); settings: DAMGO EC20, Fluo-4 calcium flux, at 10 µM; hits give high values
[5] = molecular target: Short transient receptor potential channel 4 (Mus musculus) (UniProt Q9QUQ5); assay: blockers of DAMGO-evoked TRPC4 calcium flux – cell-based, Fluo4, HEK293 TRPC4beta/mu-opioid, confirmation (AID 2636;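 active means calcium signal cut by more than 3 SD below the full-agonist control yet still positive, in both repeats and the earlier primary screen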); settings: at 10 µM; hits give high values
[6] = molecular target: Short transient receptor potential channel 4 (Mus musculus) (UniProt Q9QUQ5); assay: blockers of DAMGO-evoked TRPC4 calcium flux – cell-based, second round, Fluo4, HEK293 TRPC4beta/mu-opioid, 1 µM, confirmation (AID 2637;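 active means calcium signal ratio cut to more than 3 SD under the fully stimulated control mean yet still positive, in both repeats and the primary screen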;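 on inhibition: percent of integrated ratio relative to wells lacking test compound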); settings: at 1 µM; hits give high values
[7] = molecular target: Short transient receptor potential channel 4 (Mus musculus) (UniProt Q9QUQ5); assay: calcium entry via TRPC4 opening agents – cell-based, HEK293 TRPC4/mu-opioid, Fluo-4 calcium, dose response (AID 434937;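 active means primary screen activator hit with a dose response curve and TRPC4 channel activation at any tested dose; inactive means no activation, no dose response, or not a primary hit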)
[8] = molecular target: Short transient receptor potential channel 4 (Mus musculus) (UniProt Q9QUQ5); assay: block of DAMGO-driven TRPC4 calcium entry – cell-based, HEK293 TRPC4/mu-opioid, Fluo-4 calcium, dose response (AID 434942;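 active means primary screen inhibitor hit that blocks the TRPC4 channel at some tested dose, yielding a dose curve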)
[9] = molecular target: Short transient receptor potential channel 6 (Mus musculus) (UniProt Q61143); assay: TRPC6 blockade by TRPC4 inhibitor hits – cell-based, HEK293, membrane potential dye, duplicate, selectivity assay for TRPC4 inhibitor project, confirmation (AID 434948;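 active means active in primary screen and both duplicates, each dropping signal beyond three positive-control SD with fluorescence still positive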); settings: HEK293 TRPC6, membrane potential dye fluorescence, at 10 µM, stimulated with maximal-effect acetylcholine; hits give high values
[10] = molecular target: Short transient receptor potential channel 6 (Mus musculus) (UniProt Q61143); assay: TRPC6 opening by TRPC4 activator hits – cell-based, HEK293, membrane potential dye, duplicate, selectivity assay for TRPC4 activator project, confirmation (AID 434950); settings: HEK293 TRPC6, membrane potential fluorescence, at 10 µM; activation: hits give high values; outcome: activation
[11] = molecular target: Short transient receptor potential channel 6 (Mus musculus) (UniProt Q61143); assay: positive modulators of mouse TRPC6 channel – HEK293 cells, membrane potential dye, duplicate, selectivity assay for TRPC4 potentiator project, confirmation (AID 434952;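 active means compound raising the membrane signal above positive-control mean plus 3 SD in both repeats, and a primary screen hit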); settings: HEK293 TRPC6, membrane potential dye fluorescence, at 10 µM, maximal acetylcholine added after compound; hits give high values
[12] = molecular target: Short transient receptor potential channel 4 (Mus musculus) (UniProt Q9QUQ5); assay: calcium flux activators in TRPC4/5HT1a cells, counter-screen for TRPC4 activator project, cell-based, second counter screen, HEK293 TRPC4/5HT1a, Fluo-4 (AID 434977;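 active means calcium signal rise above buffer-control mean plus 5 SD in both duplicates, and also a hit in the primary screen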); settings: Fluo-4 calcium flux, at 10 µM; hits give high values
[13] = serotonin-gated TRPC4 signal block – cell-based, second counter screen, HEK293 TRPC4/5HT1a, Fluo-4, counter-screen for TRPC4 inhibitor project, confirmation (AID 434978;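 active means primary screen active whose calcium signal fell more than 3 SD beyond the full-serotonin control mean in both duplicate plates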;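 on outcome: serotonin given first at submaximal then at maximal dose after compound preincubation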); settings: Fluo-4 calcium flux, at 10 µM, serotonin added to trigger calcium flux; hits give high values
[14] = tested on: TRPC4 (mouse), co-expressed with 5HT1a in HEK293; assay: enhancement of serotonin-evoked TRPC4 response – cell-based, second counter screen, HEK293 TRPC4/5HT1a, Fluo-4, counter-screen for TRPC4 potentiator project, confirmation (AID 434979;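 active means signal rise over 3 SD above mean of control wells given weak agonist, in both repeats and first screen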); settings: Fluo-4 calcium flux, at 10 µM, serotonin added at its EC20 dose; hits give high values
[15] = nonspecific calcium rise without TRPC4 – cell-based, HEK293 mu-opioid receptor line, counter-screen for TRPC4 activator project, confirmation (AID 449723;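 active means hit in primary screen, with calcium signal over 5 SD above buffer well mean in both duplicates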;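 further: counter screen cells carry the mu-opioid receptor alone and lack TRPC4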); settings: HEK293 mu-opioid cells, Fluo-4 calcium fluorescence, at 10 µM; hits give high values
[16] = nonspecific potentiation of DAMGO calcium response – cell-based, HEK293 mu-opioid receptor line, counter-screen for TRPC4 allosteric potentiator project, confirmation (AID 449724;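 active means calcium signal rise more than 3 SD above the low-dose agonist control mean, in both duplicate plates and the primary screen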); settings: HEK293 mu-opioid receptor cells, Fluo-4 calcium flux, at 10 µM, compound added before EC20 DAMGO stimulus; hits give high values
[17] = molecular target: Short transient receptor potential channel 4 (Mus musculus) (UniProt Q9QUQ5); assay: potentiation of DAMGO-evoked TRPC4 calcium signal – cell-based, HEK293 TRPC4/mu-opioid, Fluo-4 calcium, EC20 DAMGO, dose response (AID 434941;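 active means earlier screen potentiator hit that boosts the TRPC4 ion channel at some dose, with a dose response; inactive means no potentiation, no dose response, or not a prior hit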;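 further: calcium entry triggered by an EC20 dose of DAMGO at the co-expressed mu-opioid receptor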)
[18] = nonspecific flux increase, KCNQ1-free cells – parental CHO cells, counter-screen for KCNQ1 potentiator project (AID 493006;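 active means duplicate-averaged activation above buffer control mean plus 5 SD of those controls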); settings: parental CHO-K1 cells, FluxOR thallium flux, at 10 µM; hits give high values
[19] = molecular target: Potassium voltage-gated channel subfamily KQT member 1 (Homo sapiens) (UniProt P51787); assay: enhancement of KCNQ1 channel thallium flux – FluxOR thallium flux, CHO cells, duplicates, confirmation (AID 493007;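 active means potentiation averaged over duplicate wells exceeding buffer-only control mean by more than 3 SD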;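 on outcome: cells depolarized by a potassium plus thallium sulfate stimulus after compound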;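 on potentiation: 0% = buffer-only wells and 100% = R-L3 activator control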); settings: KCNQ1 cell line, FluxOR thallium flux fluorescence, at 10 µM; hits give high values, % of reference activator effect, buffer zero
[20] = molecular target: Potassium voltage-gated channel subfamily KQT member 2 (Rattus norvegicus) (UniProt O88943); assay: KCNQ2 thallium flux enhancement – KCNQ2-CHO-K1 cells, selectivity assay for KCNQ1 potentiator project (AID 493009;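 active means mean duplicate potentiation above the buffer control mean plus 5 SD of buffer wells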;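 further: assay conditions were tuned for KCNQ1 rather than KCNQ2 modulators; signal is max minus min fluorescence divided by baseline after thallium stimulus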); settings: FluxOR thallium flux fluorescence, at 10 µM; hits give high values, scaled: buffer 0, activator control 100
Potassium voltage-gated channel subfamily KQT member 2 (Rattus norvegicus), sequence (O88943 whole entry, looked up): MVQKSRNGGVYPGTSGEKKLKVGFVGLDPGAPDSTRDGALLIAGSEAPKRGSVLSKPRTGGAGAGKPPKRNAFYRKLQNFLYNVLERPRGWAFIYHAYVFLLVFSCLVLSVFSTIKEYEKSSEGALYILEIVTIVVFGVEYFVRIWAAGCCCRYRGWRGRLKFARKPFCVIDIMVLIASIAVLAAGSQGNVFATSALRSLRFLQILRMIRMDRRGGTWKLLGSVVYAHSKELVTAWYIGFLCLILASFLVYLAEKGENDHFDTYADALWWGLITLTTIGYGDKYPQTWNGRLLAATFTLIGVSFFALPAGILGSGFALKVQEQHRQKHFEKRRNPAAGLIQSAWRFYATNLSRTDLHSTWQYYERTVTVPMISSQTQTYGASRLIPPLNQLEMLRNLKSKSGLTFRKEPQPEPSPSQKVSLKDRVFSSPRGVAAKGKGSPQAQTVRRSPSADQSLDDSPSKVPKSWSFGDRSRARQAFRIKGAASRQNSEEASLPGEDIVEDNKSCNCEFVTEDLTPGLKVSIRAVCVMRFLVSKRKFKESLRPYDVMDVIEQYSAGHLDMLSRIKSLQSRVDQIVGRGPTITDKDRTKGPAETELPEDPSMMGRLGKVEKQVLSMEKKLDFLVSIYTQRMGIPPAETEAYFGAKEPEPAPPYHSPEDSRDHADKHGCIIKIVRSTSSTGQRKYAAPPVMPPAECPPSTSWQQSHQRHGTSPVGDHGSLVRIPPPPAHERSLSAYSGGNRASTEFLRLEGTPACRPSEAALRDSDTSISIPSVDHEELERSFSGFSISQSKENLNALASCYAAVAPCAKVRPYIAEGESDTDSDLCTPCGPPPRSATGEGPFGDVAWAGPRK

Short transient receptor potential channel 6 (Mus musculus), sequence (Q61143 whole entry, looked up): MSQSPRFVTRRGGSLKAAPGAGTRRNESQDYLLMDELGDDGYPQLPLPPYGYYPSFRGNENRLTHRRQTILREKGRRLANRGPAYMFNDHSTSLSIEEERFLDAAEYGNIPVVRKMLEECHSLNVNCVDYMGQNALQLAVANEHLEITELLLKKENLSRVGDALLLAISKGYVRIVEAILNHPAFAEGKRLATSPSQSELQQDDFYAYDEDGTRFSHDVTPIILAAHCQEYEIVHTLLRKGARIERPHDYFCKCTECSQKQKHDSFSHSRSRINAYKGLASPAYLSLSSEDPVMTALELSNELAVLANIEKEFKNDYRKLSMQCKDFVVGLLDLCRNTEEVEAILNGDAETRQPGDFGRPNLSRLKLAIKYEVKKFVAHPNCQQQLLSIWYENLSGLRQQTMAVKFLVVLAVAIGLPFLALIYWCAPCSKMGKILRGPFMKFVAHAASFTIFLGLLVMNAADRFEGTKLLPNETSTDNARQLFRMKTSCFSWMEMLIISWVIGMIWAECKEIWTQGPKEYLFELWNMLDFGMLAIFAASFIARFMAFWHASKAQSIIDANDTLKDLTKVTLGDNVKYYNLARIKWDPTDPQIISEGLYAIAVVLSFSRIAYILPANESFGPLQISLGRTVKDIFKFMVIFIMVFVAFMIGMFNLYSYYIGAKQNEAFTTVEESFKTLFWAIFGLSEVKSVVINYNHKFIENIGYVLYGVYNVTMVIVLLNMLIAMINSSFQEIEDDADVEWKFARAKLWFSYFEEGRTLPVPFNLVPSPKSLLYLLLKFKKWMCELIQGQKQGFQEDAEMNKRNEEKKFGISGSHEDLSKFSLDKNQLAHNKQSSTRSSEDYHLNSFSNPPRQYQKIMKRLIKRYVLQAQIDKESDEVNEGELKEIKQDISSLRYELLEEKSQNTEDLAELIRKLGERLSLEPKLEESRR
Short transient receptor potential channel 4 (Mus musculus), sequence (Q9QUQ5 whole entry, looked up): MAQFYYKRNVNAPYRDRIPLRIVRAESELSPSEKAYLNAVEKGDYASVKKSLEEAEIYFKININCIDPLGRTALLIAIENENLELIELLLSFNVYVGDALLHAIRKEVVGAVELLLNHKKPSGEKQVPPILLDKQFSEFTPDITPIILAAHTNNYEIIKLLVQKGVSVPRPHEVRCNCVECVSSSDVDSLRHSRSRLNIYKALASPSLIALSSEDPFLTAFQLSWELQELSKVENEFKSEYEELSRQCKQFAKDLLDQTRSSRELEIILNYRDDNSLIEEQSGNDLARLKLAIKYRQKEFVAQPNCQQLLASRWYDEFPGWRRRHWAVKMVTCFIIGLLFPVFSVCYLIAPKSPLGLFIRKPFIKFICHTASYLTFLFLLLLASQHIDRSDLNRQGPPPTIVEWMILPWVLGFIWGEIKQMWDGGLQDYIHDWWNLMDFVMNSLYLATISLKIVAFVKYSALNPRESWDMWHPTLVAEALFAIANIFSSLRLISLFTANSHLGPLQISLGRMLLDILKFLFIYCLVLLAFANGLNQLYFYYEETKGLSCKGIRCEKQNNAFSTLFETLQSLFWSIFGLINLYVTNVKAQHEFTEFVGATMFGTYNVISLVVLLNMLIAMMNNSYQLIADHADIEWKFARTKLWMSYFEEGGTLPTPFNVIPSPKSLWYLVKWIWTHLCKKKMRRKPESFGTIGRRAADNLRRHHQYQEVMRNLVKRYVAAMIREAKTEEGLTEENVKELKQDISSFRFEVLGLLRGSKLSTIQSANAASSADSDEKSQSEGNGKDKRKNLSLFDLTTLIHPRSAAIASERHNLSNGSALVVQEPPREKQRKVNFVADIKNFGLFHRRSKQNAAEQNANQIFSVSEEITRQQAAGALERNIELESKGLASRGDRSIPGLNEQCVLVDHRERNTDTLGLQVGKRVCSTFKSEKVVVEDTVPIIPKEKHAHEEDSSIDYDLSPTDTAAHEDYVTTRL
Potassium voltage-gated channel subfamily KQT member 1 (Homo sapiens), sequence (P51787 whole entry, looked up): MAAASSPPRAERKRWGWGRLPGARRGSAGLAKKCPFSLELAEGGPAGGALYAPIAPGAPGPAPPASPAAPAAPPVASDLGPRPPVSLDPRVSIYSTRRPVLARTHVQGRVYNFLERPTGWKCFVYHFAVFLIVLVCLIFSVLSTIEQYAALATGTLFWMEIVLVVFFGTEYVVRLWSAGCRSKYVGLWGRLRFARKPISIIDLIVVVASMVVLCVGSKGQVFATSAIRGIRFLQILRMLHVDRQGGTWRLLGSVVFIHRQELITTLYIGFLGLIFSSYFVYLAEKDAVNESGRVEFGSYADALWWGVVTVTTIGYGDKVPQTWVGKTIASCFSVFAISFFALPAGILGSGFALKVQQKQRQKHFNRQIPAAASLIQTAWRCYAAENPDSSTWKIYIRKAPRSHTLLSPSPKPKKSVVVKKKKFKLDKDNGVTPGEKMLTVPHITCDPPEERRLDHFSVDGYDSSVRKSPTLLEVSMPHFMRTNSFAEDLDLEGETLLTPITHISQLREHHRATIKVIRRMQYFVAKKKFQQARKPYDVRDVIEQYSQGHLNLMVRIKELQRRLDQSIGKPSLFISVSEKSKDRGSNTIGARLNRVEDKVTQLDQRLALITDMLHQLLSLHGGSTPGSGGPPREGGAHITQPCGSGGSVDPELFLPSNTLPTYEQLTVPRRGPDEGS

Cc1cc(-c2ccc(C)c(S(=O)(=O)N3CCN(C(=O)c4ccco4)CC3)c2)on1
active: potentiation [4] 46% | potentiation [14] 54.2%
inactive: outcome [1] | outcome [2] | outcome [3] | outcome [5] | outcome [6] | outcome [7] | outcome [8] | outcome [9] | outcome [10] | outcome [11] | outcome [12] | outcome [13] | outcome [15] | outcome [16]

Cc1ccc(/C=N/NC(=O)NC2CCCCC2)o1
inactive: outcome [1] | outcome [2] | outcome [5] | outcome [6] | outcome [7] | outcome [8] | outcome [9] | outcome [10] | outcome [11] | outcome [12] | outcome [13] | outcome [15] | outcome [16]
active: potentiation [3] 10% | potentiation [4] 54% | potentiation [14] 69.9%

CCCCN(CC)CCNC(=O)c1cc2c(=O)n(C)c3ccccc3c2s1
inactive: outcome [1] | outcome [2] | outcome [5] | outcome [6] | outcome [7] | outcome [8] | outcome [9] | outcome [10] | outcome [11] | outcome [12] | outcome [13] | outcome [15] | outcome [16]
active: potentiation [3] 31% | potentiation [4] 9% | potentiation [14] 8.16%

CN(C)CC(CCC(CN(C)C)C(O)(c1ccccc1)c1ccccc1)C(O)(c1ccccc1)c1ccccc1 (configuration not stated)
inactive: outcome [1] | outcome [2] | outcome [3] | outcome [4] | outcome [5] | outcome [6] | outcome [7] | outcome [17] | outcome [9] | outcome [10] | outcome [11] | outcome [12] | outcome [13] | outcome [14] | outcome [15] | outcome [16] | outcome [18] | outcome [19] | outcome [20]

Cc1cccc(Cc2c(C)nc3c(C(=O)NCc4ccco4)cnn3c2C)c1
active: potentiation [14] 58.9%
inactive: outcome [1] | outcome [2] | outcome [3] | outcome [4] | outcome [5] | outcome [6] | outcome [7] | outcome [8] | outcome [9] | outcome [10] | outcome [11] | outcome [12] | outcome [13] | outcome [15] | outcome [16]

COc1cc(NS(=O)(=O)c2ccc3ccccc3c2)c2ncccc2c1
active: inhibition [5] 70% | inhibition [13] 23.4% | potentiation [19] 47% | potentiation [20] 154%
inactive: outcome [1] | outcome [2] | outcome [3] | outcome [4] | outcome [6] | outcome [7] | outcome [17] | outcome [9] | outcome [10] | outcome [11] | outcome [12] | outcome [14] | outcome [15] | outcome [16] | outcome [18]

Brc1ccccc1CN1CCN(Cc2c[nH]c3ccccc23)CC1
inactive: outcome [1] | outcome [2] | outcome [3] | outcome [4] | outcome [6] | outcome [7] | outcome [17] | outcome [10] | outcome [11] | outcome [12] | outcome [14] | outcome [15] | outcome [16] | outcome [18] | outcome [19] | outcome [20]
active: inhibition [5] 78% | inhibition [9] 55.5% | inhibition [13] 41.8%

Cc1ccc(-c2nnc(N3CCC(C)CC3)c3ccccc23)cc1C
active: potentiation [3] 7% | potentiation [4] 127% | potentiation [14] 60.2%
inactive: outcome [1] | outcome [2] | outcome [5] | outcome [6] | outcome [7] | outcome [8] | outcome [9] | outcome [10] | outcome [11] | outcome [12] | outcome [13] | outcome [15] | outcome [16]

COc1ccc(N/C(C)=C2/C(=O)C(=O)N(CCO)C2c2ccc([N+](=O)[O-])cc2)cc1 (configuration not stated)
active: potentiation [3] 189% | potentiation [4] 150% | potentiation [14] 129%
inactive: outcome [1] | outcome [2] | outcome [5] | outcome [6] | outcome [7] | outcome [8] | outcome [9] | outcome [10] | outcome [11] | outcome [12] | outcome [13] | outcome [15] | outcome [16]

Cc1cc(C)cc(N/C(N)=N/c2nc(C)cc(C)n2)c1
inactive: outcome [1] | outcome [2] | outcome [3] | outcome [4] | outcome [6] | outcome [7] | outcome [17] | outcome [9] | outcome [10] | outcome [11] | outcome [12] | outcome [14] | outcome [15] | outcome [16] | outcome [18] | outcome [19] | outcome [20]
active: inhibition [5] 100% | inhibition [13] 30.2%

c1ccc(NC(=NCc2ccco2)c2ccccc2)cc1
active: inhibition [5] 94% | inhibition [6] 45%
inactive: outcome [1] | outcome [2] | outcome [3] | outcome [4] | outcome [7] | outcome [17] | outcome [9] | outcome [10] | outcome [11] | outcome [12] | outcome [13] | outcome [14] | outcome [15] | outcome [16]

N#C/C(=N\Nc1cccc([N+](=O)[O-])c1)C(=O)c1ccc(Br)cc1
active: inhibition [5] 98% | inhibition [9] 21.5% | inhibition [13] 12.4%
inactive: outcome [1] | outcome [2] | outcome [3] | outcome [4] | outcome [6] | outcome [7] | outcome [17] | outcome [10] | outcome [11] | outcome [12] | outcome [14] | outcome [15] | outcome [16]

Cc1cc(C(C)(C)C)c(O)c(C)c1CC1=NCCN1
inactive: outcome [1] | outcome [2] | outcome [3] | outcome [5] | outcome [6] | outcome [7] | outcome [8] | outcome [9] | outcome [10] | outcome [11] | outcome [12] | outcome [13] | outcome [14] | outcome [15] | outcome [16]
active: potentiation [4] 14%

CN(C)CCOc1cc(Cl)cc(Cl)c1
inactive: outcome [1] | outcome [2] | outcome [3] | outcome [4] | outcome [5] | outcome [6] | outcome [7] | outcome [8] | outcome [9] | outcome [10] | outcome [11] | outcome [12] | outcome [13] | outcome [15] | outcome [16]
active: potentiation [14] 10.7%

O=C1C(Cl)=C(Nc2cccc(O)c2)C(=O)N1Cc1ccccc1
inactive: outcome [1] | outcome [2] | outcome [3] | outcome [5] | outcome [6] | outcome [7] | outcome [8] | outcome [9] | outcome [10] | outcome [11] | outcome [12] | outcome [13] | outcome [15] | outcome [16]
active: potentiation [4] 38% | potentiation [14] 20.8%
